Source: PubChem BioAssay
Active and inactive are the calls of the source.

How the values were obtained:
[1] = system: Human papillomavirus type 1a protein E7 (residues 44-93); assay: HPV1a E7 fragment binders on microarrays, primary screen, biochemical, small-molecule microarray, residues 44-93, 635 nm fluorescence (AID 1108); conditions: small-molecule microarray binding, fluorescence 635 nm; higher = more signal;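 also: E7 fragment applied at 1 µg/mL in TBST for 1 h at 4 C; score combines spot fluorescence with its signal to noise ratio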
[2] = modulators of HCV replicon luciferase signal, primary screen, HCV replication inhibitor project, Huh7 cells, luciferase reporter (AID 1109); conditions: 48 h, higher = more signal;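 also: huh7 hepatoma cells harbouring a luciferase neomycin HCV replicon reporter; luciferase luminescence as measure of HCV replicon replication; test concentration not given here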
[3] = target: Left-right determination factor 2 (Homo sapiens) (UniProt O00292); assay: LEFTY2 binders on small-molecule microarrays, primary screen, biochemical, small-molecule microarray, 635 nm fluorescence scan (AID 1110); conditions: LEFTY2 binding, higher = more signal
[4] = target: Calmodulin-1 (Homo sapiens) (UniProt P0DP23); assay: CALM1 binders on microarrays, EGTA buffer, profiling panel, biochemical, small-molecule microarray, Cy5-labelled CALM1 (AID 1111); conditions: Cy5-CALM1 binding fluorescence, higher = more signal;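 also: labelled calmodulin applied in Tris saline Tween buffer holding calcium plus EGTA and DTT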
[5] = target: Calmodulin-1 (Homo sapiens) (UniProt P0DP23); assay: calcium-bound CALM1 binders on microarrays, profiling panel, artefact control for SMM control-protein annotation, biochemical, small-molecule microarray, Cy5-labelled CALM1, plus calcium (AID 1112); conditions: Cy5-CALM1 binding fluorescence, higher = more signal;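 also: score merges spot fluorescence with signal to noise from triplicate slides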
[6] = small-molecule microarray binders of probe aWnt5a, primary screen, biochemical, biotinylated probe, 635/667 nm fluorescence (AID 1113); conditions: higher = more signal;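 also: score merges 667 nm fluorescence intensity with signal-to-noise per printed feature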
[7] = small-molecule microarray binders of probe aShh, primary screen, biochemical, biotinylated probe, 635/667 nm fluorescence (AID 1114); conditions: higher = more signal;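 also: probe is biotin-labelled aShh protein from a stem cell growth factor screen; measures binding of labelled protein to compounds printed on the slide; score merges feature fluorescence at 667 nm with signal-to-noise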
[8] = small-molecule microarray binders of probe aNog, primary screen, biochemical, biotinylated probe, 635/667 nm fluorescence (AID 1115); conditions: higher = more signal;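 also: probe is biotinylated aNog protein used at 0.15 µg/mL for 1 h at 4 C; z-score combines 667 nm fluorescence of each spot with its signal to noise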
[9] = target: Torsin-1A-interacting protein 1 (Homo sapiens) (UniProt Q5JTV8); assay: LAP1 binders from COS7 cell lysate, primary screen, small-molecule microarray, 635/667 nm fluorescence (AID 1116); conditions: COS7-hLAP1 lysate binding, 635 nm fluorescence, higher = more signal
[10] = target: Alpha-bungarotoxin (Bungarus multicinctus) (UniProt P60615); assay: alpha-bungarotoxin binders on microarray, profiling panel, artefact control for SMM control protein annotation, biochemical, small-molecule microarray, Alexa647 label, 635/667 nm fluorescence (AID 1117); conditions: alpha-BTX-A647 binding fluorescence, higher = more signal
Albumin (Bos taurus) = Albumin (Bos taurus) (UniProt P02769); assay: bovine serum albumin binders on microarray, profiling panel, artefact control for SMM control protein annotation, biochemical, small-molecule microarray, Alexa647 label, 635/667 nm fluorescence (AID 1118); conditions: BSA-A647 binding, fluorescence 635 nm, higher = more signal;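 also: score merges 667 nm emission intensity and signal-to-noise per printed compound spot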
[11] = small-molecule microarray binders of probe aXIP, primary screen, biochemical, NeuroSMM set, 635/667 nm fluorescence (AID 1119); conditions: higher = more signal, called active from +8 up or from −8 down;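 also: probe is the protein aXip251-270 applied at 1 µg/mL to compound-printed slides; binding of probe to printed compounds measured as 667 nm fluorescence plus signal to noise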
[12] = small-molecule binders of probe aNOTCH3, primary screen, biochemical, small-molecule microarray, 635/667 nm fluorescence (AID 1120); conditions: higher = more signal;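 also: probe is a biotin-tagged antibody raised against NOTCH3 rather than NOTCH3 protein; score merges spot fluorescence near 667 nm with spot signal to noise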
[13] = small-molecule binders of probe aNOTCH2, primary screen, biochemical, small-molecule microarray, 635/667 nm fluorescence (AID 1121); conditions: higher = more signal;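 also: score merges feature fluorescence read at 667 nm with its signal to noise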
[14] = target: Carbonic anhydrase 2 (Homo sapiens) (UniProt P00918); assay: CAII small-molecule binders, profiling panel, biochemical, small-molecule microarray, Alexa647-labelled CAII (AID 1122); conditions: CAII-A647 binding fluorescence, higher = more signal
[15] = COS7 lysate on small-molecule microarray, probe aHis, 635 nm (AID 1123); conditions: COS7 cell lysate, fluorescence, higher = more signal;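 also: z-score combines 667nm fluorescence intensity with signal-to-noise per printed compound spot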
[16] = compound binding in COS7 lysate, probe aLAP1, primary screen, cell lysate, small-molecule microarray (AID 1124); conditions: probe aLAP1, fluorescence, higher = more signal;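 also: lysate comes from COS7 cells expressing LAP1 and is applied at 0.3 µg/mL; score merges spot fluorescence near 667 nm with signal-to-noise over triplicate slides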
Sam68 (KHDRBS1) = assay: Sam68 small-molecule binders, primary screen, biochemical, small-molecule microarray, 635 nm fluorescence (AID 1125); conditions: small-molecule microarray binding, higher = more signal;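 also: score merges 667 nm channel intensity with signal to noise over triplicate slides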
[17] = system: Chordin-like protein 2 (CHRDL2); assay: CHRDL2 small-molecule binders, primary screen, biochemical, small-molecule microarray, 635 nm fluorescence (AID 1126); conditions: small-molecule microarray binding, fluorescence 635 nm; higher = more signal;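 also: printed compound slides probed with Chrdl2 protein at 4 µg/mL for 1 h at 4 C; score merges 667 nm emission intensity with signal to noise over three replicate slides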
[18] = target: Concanavalin-A (Canavalia ensiformis) (UniProt P02866); assay: ConA small-molecule binders, primary screen, artefact control for SMM control protein annotation, biochemical, small-molecule microarray, Alexa647 label, 635 nm (AID 1127); conditions: ConA-A647 binding fluorescence, higher = more signal;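 also: z combines 667 nm emission intensity with signal-to-noise across three replicate slides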
Concanavalin-A (Canavalia ensiformis), sequence (P02866 whole entry, looked up): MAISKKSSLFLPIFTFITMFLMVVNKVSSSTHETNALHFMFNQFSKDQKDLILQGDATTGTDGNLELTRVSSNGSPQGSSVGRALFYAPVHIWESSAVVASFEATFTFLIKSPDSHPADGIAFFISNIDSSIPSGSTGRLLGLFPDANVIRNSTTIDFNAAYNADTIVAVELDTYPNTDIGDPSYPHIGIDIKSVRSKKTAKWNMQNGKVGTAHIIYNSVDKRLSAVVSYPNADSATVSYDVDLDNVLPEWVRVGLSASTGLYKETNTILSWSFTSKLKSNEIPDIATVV

Left-right determination factor 2 (Homo sapiens), sequence (O00292 whole entry, looked up): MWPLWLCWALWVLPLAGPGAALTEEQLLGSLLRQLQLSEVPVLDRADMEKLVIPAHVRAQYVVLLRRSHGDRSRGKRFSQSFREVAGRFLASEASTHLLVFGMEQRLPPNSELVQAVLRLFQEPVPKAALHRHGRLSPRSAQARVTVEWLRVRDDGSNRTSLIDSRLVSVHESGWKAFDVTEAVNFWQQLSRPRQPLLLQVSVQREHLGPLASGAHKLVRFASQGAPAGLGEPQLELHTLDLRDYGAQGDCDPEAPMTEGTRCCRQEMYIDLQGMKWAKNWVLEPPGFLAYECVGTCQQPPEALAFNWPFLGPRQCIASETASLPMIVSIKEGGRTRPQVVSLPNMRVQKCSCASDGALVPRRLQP
Torsin-1A-interacting protein 1 (Homo sapiens), sequence (Q5JTV8 whole entry, looked up): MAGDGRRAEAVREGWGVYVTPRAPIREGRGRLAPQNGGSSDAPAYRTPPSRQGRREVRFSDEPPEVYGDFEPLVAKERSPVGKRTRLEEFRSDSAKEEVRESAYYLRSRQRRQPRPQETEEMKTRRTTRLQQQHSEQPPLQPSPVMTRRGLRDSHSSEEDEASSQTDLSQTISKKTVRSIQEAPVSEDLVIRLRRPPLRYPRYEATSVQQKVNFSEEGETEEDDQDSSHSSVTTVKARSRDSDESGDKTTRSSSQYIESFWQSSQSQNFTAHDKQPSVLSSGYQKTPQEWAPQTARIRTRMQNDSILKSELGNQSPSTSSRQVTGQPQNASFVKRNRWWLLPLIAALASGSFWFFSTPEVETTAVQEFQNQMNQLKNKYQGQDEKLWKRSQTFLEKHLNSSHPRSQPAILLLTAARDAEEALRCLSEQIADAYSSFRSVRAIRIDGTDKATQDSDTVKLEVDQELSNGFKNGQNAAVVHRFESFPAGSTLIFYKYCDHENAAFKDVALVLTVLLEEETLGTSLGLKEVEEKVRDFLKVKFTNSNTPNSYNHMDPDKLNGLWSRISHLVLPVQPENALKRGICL
Alpha-bungarotoxin (Bungarus multicinctus), sequence (P60615 whole entry, looked up): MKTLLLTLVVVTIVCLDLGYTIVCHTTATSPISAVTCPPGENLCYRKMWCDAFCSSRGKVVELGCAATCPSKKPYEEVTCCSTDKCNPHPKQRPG
Albumin (Bos taurus), sequence (P02769 whole entry, looked up): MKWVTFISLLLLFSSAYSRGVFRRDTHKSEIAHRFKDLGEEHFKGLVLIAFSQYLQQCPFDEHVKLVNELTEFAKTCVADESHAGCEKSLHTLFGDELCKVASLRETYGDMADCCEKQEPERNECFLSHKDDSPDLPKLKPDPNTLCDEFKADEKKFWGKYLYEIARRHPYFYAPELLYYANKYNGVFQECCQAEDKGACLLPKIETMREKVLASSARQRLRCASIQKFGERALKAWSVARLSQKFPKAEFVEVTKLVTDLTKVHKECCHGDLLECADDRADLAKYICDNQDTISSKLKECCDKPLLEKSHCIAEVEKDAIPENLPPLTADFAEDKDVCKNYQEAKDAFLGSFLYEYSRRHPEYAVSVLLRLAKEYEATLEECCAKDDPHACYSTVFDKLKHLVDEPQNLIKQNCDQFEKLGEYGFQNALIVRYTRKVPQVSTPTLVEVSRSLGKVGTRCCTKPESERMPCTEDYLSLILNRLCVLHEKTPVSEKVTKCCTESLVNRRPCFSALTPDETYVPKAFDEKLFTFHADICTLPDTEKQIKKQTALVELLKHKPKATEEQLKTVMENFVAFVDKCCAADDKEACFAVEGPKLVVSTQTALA

| Compound | composite z-score [1] | z-score [2] | composite z-score [3] | composite z-score [4] | composite z-score [5] | composite z-score [6] | composite z-score [7] | composite z-score [8] | composite z-score [9] | composite z-score [10] | composite z-score (Albumin (Bos taurus)) | composite Z-score [11] | composite z-score [12] | composite z-score [13] | composite z-score [14] | composite z-score [15] | composite z-score [16] | composite z-score (Sam68 (KHDRBS1)) | composite z-score [17] | composite z-score [18] |
| --- | --- | --- | --- | --- | --- | --- | --- | --- | --- | --- | --- | --- | --- | --- | --- | --- | --- | --- | --- | --- |
| CCOC(=O)C1=C[C@@H](C(C)(C)C)N(S(=O)(=O)c2ccc(C)cc2)[C@H]1c1ccccc1Cl | 0.694 | -1.8 | 0.633 | 1.95 | 0.84 | 0.1 | -0.177 | 0.527 | 1.13 | 1.73 | 0.981 | 0.102 (inactive) | 0.0203 | 0.0423 | 0.223 | 1.72 | 0.472 | 1.32 | -0.584 | 1.12 |
| COCCOC(=O)N1C(=O)[C@@]2(c3ccccc31)[C@H](c1ccc(OCCO)cc1)N1[C@H](c3ccccc3)[C@H](c3ccccc3)OC(=O)[C@H]1[C@@H]2C(=O)N1CCN(c2ncccn2)CC1 | 1.41 | -1.47 | 1.06 | 1.51 | 0.039 | -0.001 | -0.043 | 0.998 | 1.5 | 1.26 | 0.0718 | -0.216 (inactive) | 0.146 | 0.0248 | 0.351 | 1.78 | 0.282 | 1.3 | 0.756 | 1.1 |
| CO[C@H]1O[C@H](CO)[C@@H](OC(=O)Nc2ccc(C(F)(F)F)cc2)[C@H](OC(=O)Nc2ccccc2-c2ccccc2)[C@H]1OC(=O)Nc1ccccc1-c1ccccc1 | 1.47 | -3.83 | 0.24 | 1.59 | -0.135 | -0.0445 | 0.0121 | -0.136 | 0.731 | 1.36 | -0.792 | 0.259 (inactive) | 0.144 | -0.0406 | 0.693 | 2.22 | -0.244 | 1.3 | -0.0407 | 1.2 |
| COc1ccc([Si](C)(C)[C@@H]2[C@@H](CC(=O)N(CCO)Cc3ccccc3)O[C@]3(C(=O)N(Cc4ccc(N5CCC5=O)cc4)c4ccccc43)[C@H]2C)cc1 | -0.382 | -4.13 | 1.14 | 0.086 | 0.734 | -0.176 | 0.0898 | -0.194 | 0.357 | 0.295 | 0.212 | -0.272 (inactive) | -0.178 | -0.218 | -0.23 | 0.711 | -0.161 | 0.0201 | 0.508 | 0.783 |
| COc1ccc(CCNC(=O)[C@@]2(Sc3ccc(C)cc3)CC(=O)N(C(C)C)[C@@H]2c2ccc(CO)cc2)cc1 | 0.889 | -0.887 | -2.73 | 0.359 | -0.242 | -0.28 | 0.0121 | -0.209 | -1.16 | -0.563 | 0.566 | 0.397 (inactive) | -0.39 | -0.124 | 0.7 | 0.239 | 0.0112 | -0.346 | -2.15 | -0.277 |
| CCCCC(O)C1C=CC2C(=O)N(C)C(=O)C2N1Nc1ccccc1 (stereo not given) | 1.18 | -0.413 | -0.431 | 0.259 | 0.032 | 0.0044 | -0.301 | -0.0683 | 1.02 | 0.27 | 0.555 | 0.267 (inactive) | 0.138 | -0.0708 | 0.72 | 2.06 | 0.182 | 1.29 | -0.107 | 0.31 |
| C=CCOC(=O)[C@H]1[C@@H]2C(=O)O[C@@H](c3ccccc3)[C@@H](c3ccccc3)N2[C@@H](c2ccc(OCCOC(=O)[C@@H]3C[C@@H]4C(=O)N[C@@H](CC(C)C)C(=O)N4[C@@H]3c3ccc(O)cc3)cc2)[C@]12C(=O)Nc1ccc(I)cc12 | 1.37 | -1.16 | 0.835 | 1.81 | 0.303 | 0.0095 | -0.0553 | 0.287 | 1.47 | 0.912 | 0.822 | 1.65 (inactive) | 0.0469 | -0.0486 | 0.668 | 2.52 | 0.0414 | 1.3 | 1.33 | 1.13 |
| CN(C)CCCC[C@@H]1NC(=O)[C@H]2C[C@@H](C(=O)O)[C@@H](c3cccc(OCCO)c3)N2C1=O | -0.226 | 4.23 | 0.494 | -0.526 | 0.16 | 0.0495 | 0.0611 | 0.25 | 0.633 | 1.47 | -0.468 | 0.666 (inactive) | 0.601 | 0.124 | 0.816 | 0.699 | 0.0206 | 0.524 | 0.941 | 0.931 |
| COc1ccc(CCNC(=O)[C@@H]2c3ccccc3C(=O)N(CC34CC5CC(CC(C5)C3)C4)[C@H]2c2ccc(CO)cc2)cc1 | 1.29 | -2.34 | 0.453 | 1.67 | 0.576 | -0.0286 | 0.0381 | -0.338 | 0.321 | 0.664 | 0.764 | -0.422 (inactive) | 0.0206 | -0.132 | 0.539 | 1.7 | -0.0344 | 1.22 | 0.23 | 1.11 |
| CCCCN1CC=CC23O[C@@H]4C=CCOC(=O)[C@@H]4[C@H]2C(=O)N(CCO)[C@@H]3C1=O (stereo not given in full) | -0.718 | 0.407 | -2.32 | -0.483 | 0.856 | -0.119 | 0.0893 | 0.643 | -0.401 | -1.48 | -0.852 | -0.483 (inactive) | 0.177 | -0.185 | 0.85 | -0.291 | -0.217 | -0.779 | -1.68 | -1.09 |
| [N-]=[N+]=NCc1ccccc1C[C@]1(C(=O)N2CCCCC2)N=C(c2ccc(OCCCO)cc2)O[C@H]1c1ccccc1 | 0.809 | -3.2 | -1.05 | 0.816 | 0.407 | 0.105 | 0.134 | 0.437 | 1.11 | -0.049 | -0.0604 | 0.397 (inactive) | 0.23 | -0.0323 | 0.564 | 1.22 | -0.0174 | 0.979 | -1.02 | 0.717 |
